Experiment [1] is described as follows: viability loss in pontine glioma line – cell-based, SU-DIPG-XVII, MIPE5.0, CellTiter-Glo, qHTS, dose response (AID 1347060; cut-off not given, nearly all actives have AC50 up to about 26 µM;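 for AC50: cells exposed to compound for 48 hours before viability readout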). Particulars: CellTiter-Glo ATP luminescence.
The nature of experiment [2]: viability loss in pontine glioma line – cell-based, JHH-DIPG-1, MIPE4.0, CellTiter-Glo, qHTS, dose response (AID 1347062; cut-off not given, nearly all actives have AC50 up to about 27 µM;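 for AC50: cells exposed to compound for two days before readout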). The conditions noted are these: JHH-DIPG-1 viability, CellTiter-Glo ATP luminescence.
Experiment [3] in a line: viability loss in pontine glioma line – cell-based, SU-DIPG-IV, MIPE4.0, CellTiter-Glo, qHTS, dose response (AID 1347063; cut-off not given, nearly all actives have AC50 up to about 30 µM;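 note: compound exposure lasted 48 hours before the viability readout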). The conditions noted are these: CellTiter-Glo ATP luminescence.
A short description of experiment [4]: viability loss in pontine glioma line – cell-based, SU-DIPG-XIII, MIPE5.0, CellTiter-Glo, qHTS, dose response (AID 1347064; cut-off not given, nearly all actives have AC50 up to about 23 µM;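 for AC50: cells exposed to compound for 48 hours before the viability read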). Particulars: CellTiter-Glo ATP luminescence.
Experiment [5] in a line: viability loss in pontine glioma line – cell-based, SU-DIPG-XXV, MIPE5.0, CellTiter-Glo, qHTS, dose response (AID 1347065; cut-off not given, nearly all actives have AC50 up to about 26 µM;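 note: cells exposed to compound for 48 hours before ATP readout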). Particulars: CellTiter-Glo ATP luminescence.
Experiment [6] in a line: JHH-DIPG-1 glioma cell viability, MIPE5.0 library, CellTiter-Glo luminescence, qHTS (AID 1347067; cut-off not given, nearly all actives have AC50 up to about 26 µM;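 note: cells exposed to compound for 48 hours before readout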). Particulars: JHH-DIPG-1 glioma viability, CellTiter-Glo ATP luminescence.
Experiment [7] can be described thus: viability loss with induced miR-34 in A549 – imaging, A549 dox-inducible miR-34, nuclei and caspase counts, primary screen (AID 1347080;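 active = compounds whose cell count with miR-34 switched on is under 0.7 times the count with it off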). The conditions noted are these: A549 miR-34 inducible, Hoechst nuclei count, 48 h.
A short description of experiment [8]: growth inhibition of DIPG cells – cell-based, MIPE4.0 library, CellTiter-Glo luminescence, qHTS (AID 1347066; cut-off not given, nearly all actives have AC50 up to about 30 µM;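 note: cells exposed to compound for 48 hours before readout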). The conditions noted are these: SU-DIPG-VI viability, CellTiter-Glo ATP luminescence.
Experiment [9] is described as follows: growth inhibition of DIPG cells – cell-based, MIPE5.0 library, qHTS (AID 1347068; cut-off not given, nearly all actives have IC50 up to about 30 µM;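 for IC50: cells exposed to compound for 48 hours before viability readout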). The conditions noted are these: SU-DIPG-XXV viability.
Experiment [10] can be described thus: compounds altering HSF1 focus formation in cells – imaging, Selleck Cancer Library (AID 1347162; in the data active = plate-normalised HSF1 focus index below about 0.46). The conditions noted are these: human cells, HSF1 nuclear foci imaging, at 10 µM; SSMD: measured here: HSF1 foci SSMD mean; cell count: measured here: cell number; plate-normalised HSF1 focus index: stronger effect = lower value.
The nature of experiment [11]: MELAS cybrid and Rieske KO viability enhancers – cell-based, MELAS cybrids, Rieske KO mouse fibroblasts, CellTiter-Glo, primary screen (AID 1508586;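 active = mean z-score across replicates of 1.96 or higher in either the MELAS or the Rieske mutant cell line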;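 note: z relative to plate mean and SD of compound and empty wells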). The conditions noted are these: low glucose.
Experiment [12] is described as follows: drug combination growth inhibition, ovarian cancer – cell-based, oncology-focused library, rucaparib conditional, profiling panel (AID 1508598). The conditions noted are these: patient-derived ovarian cancer cells, CellTiter-Glo viability, 144 h, stronger effect = lower value.
Where [13] appears, read: stronger effect = lower value, cell number ratio, induced over uninduced.
[14] abbreviates: measured here: relative caspase fold change +Dox/-Dox.
Where [15] appears, read: measured here: total cells with miR-34 induction, stronger effect = lower value.
[16] abbreviates: measured here: total cells without miR-34 induction.

Each structure is given as a SMILES string. Inconclusive results are not listed. The source made the active and inactive calls.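 Rule for the calls, unless noted: active = normalized viability below 100% at a tested concentration; inactive = the rest.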

Take `Cn1c2ccccc2c2c3c(c4c5ccccc5n(CCC#N)c4c21)CNC3=O`: the AC50 in [1] is 8.33 µM (active); in experiment [3], 0.148 µM (active); in [4] it was 13.2 µM (active); in experiment [5] it was 7.42 µM (active); in [6] it was 11.8 µM (active). Moreover, in experiment [2], the molecule was called inactive. In addition, the fold change in [7] (setting [13]) is 0.591 (active); in experiment [7] (setting [14]), 1.06. Further, the cell count in experiment [7] (setting [15]) was found to be 1520; in experiment [7] (setting [16]), 2580.

Turning to `Cc1c(CCOc2ccc(C(=O)O)cc2)c2cc(Cl)ccc2n1C(c1ccccc1)c1ccccc1`, the outcome in experiment [1], in [2], in experiment [3], in experiment [4], in [5] and in [8] was inactive. Moreover, the molecule was called inactive in experiment [6] and in [9]. In experiment [10], this molecule yielded an SSMD of 2.36. In addition, the cell count in [10] worked out at 6680. The plate-normalised HSF1 focus index in experiment [10] is 1.14 (inactive).

Consider `CCN1CCN(c2ccc(Nc3cc(N(C)C(=O)Nc4c(Cl)c(OC)cc(OC)c4Cl)ncn3)cc2)CC1`, for which the AC50 in [1] was 0.235 µM (active); in experiment [2], 23.5 µM (active); in experiment [3], 33.2 µM (active); in experiment [4] it was 0.332 µM (active); in [5], 0.209 µM (active); in experiment [6] it was 8.33 µM (active).

As for `NC1(c2ccc(-c3nc4ccn5c(=O)[nH]nc5c4cc3-c3ccccc3)cc2)CCC1`, the AC50 is 16.6 µM (active) in [1]; 23.5 µM (active) in [2]; 14.8 µM (active) in experiment [3]; 6.61 µM (active) in [4]; 1.86 µM (active) in [5]; 6.61 µM (active) in [6]. Further, the concentration for half-maximal inhibition (IC50) in [9] was 18.6 µM (active). Also, the fold change in [7] (setting [13]) is 0.999 (inactive); in experiment [7] (setting [14]), 1.72. Moreover, the cell count in [7] (setting [15]) came to 4130; in [7] (setting [16]) it was 4140; in experiment [10], 6650. Also, in experiment [10], the SSMD was 3.02. In addition, the plate-normalised HSF1 focus index in [10] was 1.19 (inactive). Moreover, the z-score in [11] (MELAS cybrid survival, CellTiter-Glo 48 h, stronger effect = higher value) was -0.154 (inactive); in experiment [11] (Rieske KO mouse fibroblast survival, CellTiter-Glo 72 h), -0.0056. In addition, the viability in [12] (at 0.000305 µM, OCI-C5x cells, with rucaparib 10 µM, 100% = cells with rucaparib alone) was 119% (inactive); in experiment [12] (at 0.000305 µM, OCI-C5x cells, without rucaparib), 118% (inactive); in [12] (at 0.000305 µM, OCI-P5x cells, with rucaparib 20 µM, 100% = cells with rucaparib alone), 117% (inactive); in experiment [12] (at 0.000305 µM, OCI-P5x cells, without rucaparib), 108% (inactive); in experiment [12] (at 0.00122 µM, OCI-C5x cells, with rucaparib 10 µM, 100% = cells with rucaparib alone), 119% (inactive); in experiment [12] (at 0.00122 µM, OCI-C5x cells, without rucaparib), 126% (inactive). In addition, the viability in [12] (at 0.00122 µM, OCI-P5x cells, with rucaparib 20 µM, 100% = cells with rucaparib alone) was 102% (inactive); in [12] (at 0.00122 µM, OCI-P5x cells, without rucaparib), 112% (inactive); in experiment [12] (at 0.00488 µM, OCI-C5x cells, with rucaparib 10 µM, 100% = cells with rucaparib alone) it was 111% (inactive); in experiment [12] (at 0.00488 µM, OCI-C5x cells, without rucaparib), 129% (inactive); in [12] (at 0.00488 µM, OCI-P5x cells, with rucaparib 20 µM, 100% = cells with rucaparib alone), 103% (inactive); in experiment [12] (at 0.00488 µM, OCI-P5x cells, without rucaparib), 106% (inactive). Moreover, the viability in experiment [12] (at 0.0195 µM, OCI-C5x cells, with rucaparib 10 µM, 100% = cells with rucaparib alone) was 110% (inactive); in [12] (at 0.0195 µM, OCI-C5x cells, without rucaparib), 119% (inactive).
